# In the library only some 4.7% were active in any assay of this set; here they are far more common.
# TRHR agonist – qHTS for Small Molecule Agonists and Allosteric Enhancers of Human TRH Receptor: Primary Screen for Agonists | TRHR cells, calcium flux fluo-8, FDSS agonist mode | 0.18% of 360,000 active | Thyrotropin-releasing hormone receptor (Homo sapiens), P34981 | activation, % at 2 µM | AID 493084, 2011; further: 0% is about no effect
#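 In this calcium-flux screen, cells bearing human TRHR are dye-loaded with fluo-8, baselined for 10 cycles, then exposed to library compounds; positive kinetic calcium responses during the agonist phase mark hits, with TRH as control.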
# D1 PAM – Potentiators of Human D1 Dopamine Receptor: qHTS. D(1A) dopamine receptor (Homo sapiens), P21728. 0.036% of 360,000 active. potentiation, % at 10 µM. HEK293 TREx D1 cells, calcium flux, dopamine EC20 potentiation. AID 504651, 2011; in the data active means potentiation above about 30%; further: 0% is about no effect
# Target sequence (P21728 whole entry, looked up): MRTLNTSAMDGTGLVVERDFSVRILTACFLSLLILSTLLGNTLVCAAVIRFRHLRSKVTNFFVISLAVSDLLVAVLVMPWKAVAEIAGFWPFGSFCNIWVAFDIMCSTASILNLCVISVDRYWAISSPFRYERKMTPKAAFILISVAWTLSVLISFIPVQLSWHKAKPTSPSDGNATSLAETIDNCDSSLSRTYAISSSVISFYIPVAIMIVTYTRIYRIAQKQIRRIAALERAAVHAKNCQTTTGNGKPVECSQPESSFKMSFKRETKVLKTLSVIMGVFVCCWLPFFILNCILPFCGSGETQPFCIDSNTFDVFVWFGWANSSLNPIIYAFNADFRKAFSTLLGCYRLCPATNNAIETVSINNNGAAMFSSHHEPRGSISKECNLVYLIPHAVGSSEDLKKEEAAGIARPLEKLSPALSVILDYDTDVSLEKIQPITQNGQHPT
# D1 ag – Allosteric Agonists of the Human D1 Dopamine Receptor: qHTS. D(1A) dopamine receptor (Homo sapiens), P21728. HEK293 T-REx D1 cells, calcium flux, agonist mode. activation, % at 2 µM. 1% of 360,000 active. AID 504660, 2011; further: 0% is about no effect
#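 Inducible HEK293 T-REx D1 cells, force-coupled to calcium signalling, were plated at 4000 cells/well with tetracycline and held overnight at 30 C. After no-wash calcium dye loading, compound-evoked calcium rise over 180 s flagged agonists.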
# TRHR enhancer – qHTS for Small Molecule Agonists and Allosteric Enhancers of Human TRH Receptor: Primary Screen for Enhancers | Thyrotropin-releasing hormone receptor (Homo sapiens), P34981 | TRHR cells, fluo-8 calcium fluorescence, EC20 TRH enhancement | enhancement, % at 2 µM | 0.66% of 360,000 active | AID 493056, 2011; in the data active means enhancement above about 30%; further: 0% is about no effect
#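 Enhancer read-out: after compound pinning and an initial kinetic agonist-mode read, an EC20 of TRH (10 nM final) was injected and fluo-8 calcium signal (Ex 480/Em 530) followed at 1 s/cycle for 100 cycles in TRHR-expressing cells.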
# D1 antagonist – Antagonist of Human D 1 Dopamine Receptor: qHTS. AID 504652, 2011. activity change, negative = inhibition, % at 10 µM. 3.2% of 360,000 active. D(1A) dopamine receptor (Homo sapiens), P21728. HEK293 TREx D1 cells, calcium flux, dopamine EC80; stronger effect = lower value; in the data active means activity change below about -30%; further: on the % scale 0 is the no-effect control and ±100 the full control effect
#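 Kinetic fluorescence of a calcium dye serves as the read-out. D1-expressing Hek293 Trex cells, induced overnight at 30 C, are exposed to compound for 180 s before an EC80 dopamine addition, then read 180 s further.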
# Numbers without * were called inactive; . = no result shown; ! = a repeat was not active. Unless noted, no stated cut-off is given here; in the data, active means activation above about 30%; inactive means the rest.
SMILES,TRHR agonist,D1 PAM,D1 ag,TRHR enhancer,D1 antagonist
O=C(CC1Nc2ccccc2NC1=O)c1ccccc1 (configuration not stated),16.5,-3.1,67.9*,-3.2,1.3
Nc1ccc2c(c1)Cc1cc([N+](=O)[O-])ccc1-2,43.7*,-5.7,122.3*,4.8,-36.3*
CC(CCc1ccccc1)NC(=O)C1CCCN(C(=O)c2cc3sccc3n2C)C1 (configuration not stated),-1.6,-9.1,1.1,-13.2,-39.3*
CCOC(=O)c1cnn(-c2cccc(F)c2)c1C1CCNCC1,-1.9,-0.2,9.1,8.7,7.4
Cc1cc(Br)ccc1SCC(=O)OCC(=O)N1CCN(C(=O)c2ccco2)CC1,-0.4,-3.9,34.1*,-2.2,-1.2
COc1ccc(OC)c(NC(=O)Cn2c(=O)c3cccn3c3ccccc32)c1,0.2,-5.3,10.0,-6.8,-12.4
O=c1c2cc(N3CCOCC3)ccc2[nH]c(=S)n1CCCN1CCN(c2ccccc2F)CC1,-0.2,-6.8,2.6,2.0,-71.0*
O=C(NCCc1ccccc1)/C(=C\c1ccc([N+](=O)[O-])cc1)NC(=O)c1ccco1,-0.5,-2.6,5.9,-8.6,-38.1*
Oc1[nH]c2ccccc2c1N=Nc1ccccc1F,8.5,-6.3,38.7*,-2.8,-2.4
COc1ccc(CCN(C)CC(O)COc2c(C)ccc(C)c2C)cc1OC (configuration not stated),-3.0,-6.8,33.7*,-17.4,-15.6
COc1ccc(OCCCCn2c(C3CC(=O)N(c4cccc(Cl)c4)C3)nc3ccccc32)cc1 (configuration not stated),3.0,-2.5,17.8,-2.3,-11.8
CC(=O)c1ccc(NC(=O)c2cccc(NC(=O)N3CCSc4ncccc43)c2)cc1,0.3,-3.1,3.2,4.0,-18.8
Cc1ccc(S(=O)(=O)N2CCOCC2)cc1C(=O)Nc1c(C)n(C)n(-c2ccccc2)c1=O,0.7,4.0,2.2,-7.3,-0.8
N#C/C(=C\c1ccc(N2CCOCC2)o1)c1ccccc1,-1.6,-3.8,-0.1,4.6,8.7
COc1ccc(Nc2ncnc3c2nc2n3CCCC2)cc1Cl,-0.2,-0.7,-1.4,2.0,-11.1
O=C(Nc1nnc(S(=O)(=O)N2CCCCCC2)s1)c1ccc(Cl)cc1,0.7,7.6,7.6,36.7*!,4.3
COc1cccc(C(=O)N(Cc2nc(-c3ccc(Cl)cc3)no2)C(C)C)c1OC,-0.5,-1.2,0.9,-8.4,-9.5
CN(c1cccc(Cl)c1)S(=O)(=O)c1cccc(C(=O)NN2CCOCC2)c1,-0.5,.,5.3,6.6,-37.5*
CCS(=O)(=O)c1ncc(Cl)c(C(=O)Nc2ccc(S(=O)(=O)N3CCC(C)CC3)cc2)n1,0.1,-12.6,1.8,18.9,-65.5*
O=C(/C=C/c1cccs1)N1CCc2ccccc21,-1.2,-7.9,1.3,0.5,-36.2*
O=C(NN1CCOCC1)c1cccc(Cl)c1,1.0,-1.8,0.5,-2.3,7.4
Cc1ccc(-n2nc3c(N4CCC(C(=O)NCCC(C)C)CC4)nnc(C)c3c2C)cc1,-0.5,1.1,1.4,2.2,-11.3
Cc1ccc(C(=O)Nc2nnc(S(=O)(=O)N3CCCc4ccccc43)s2)cc1,0.0,1.1,1.4,13.6,10.1
C[C@@H](C(=O)NCc1ccccn1)[C@@H]1C[C@@]1(C)[C@@H](NC(=O)OCc1ccccc1)c1ccccc1,-0.5,1.9,-2.1,-5.1,-31.0*
Cc1ccc(Cl)cc1-n1c(=O)c2sc3ccccc3c2n(CC(=O)NC2CCCCC2)c1=O,0.9,0.6,0.4,-17.8,4.6
SMILES,TRHR agonist,D1 PAM,D1 ag,TRHR enhancer,D1 antagonist
CCOC(=O)c1cc(CC)sc1NC(=O)COC(=O)c1cnccn1,-0.4,-7.0,1.2,12.9,-3.8
C/C(=N\NC(=O)c1ccncc1)c1cc2ccccc2o1,-0.3,-3.4,-0.2,2.2,-25.8
CCc1ccccc1N1CC(c2nnc(NC(=O)c3ccco3)s2)CC1=O (configuration not stated),-0.4,1.2,0.1,2.0,-8.9
CC(=O)Nc1ccc(N/C(N)=N/c2nc(C)cc(C)n2)cc1,0.3,-4.8,0.6,-12.0,-1.4
Cn1c(CCN2CCN(c3ccccn3)CC2)nc2cc(NS(=O)(=O)c3ccccc3)ccc21,0.1,-12.7,6.8,-1.9,-32.0*
CC(C)(C)C1CCc2c(sc(NC(=O)c3cc4ccccc4c(=O)o3)c2C(N)=O)C1 (configuration not stated),0.2,-1.8,-0.9,11.3,8.6
CCCOc1cccc(C(=O)Nc2ccc(-c3nc4ccccc4s3)c(Cl)c2)c1,1.3,-7.5,10.5,-4.0,0.7
O=S(=O)(/C=C/c1ccccc1)Nc1ccc(F)cc1,0.5,1.5,7.3,30.8*,0.0
CN1CCN(c2ccc(C(F)(F)F)cc2NC(=O)Nc2ccccc2)CC1,0.0,-5.8,72.9*,-3.4,-7.2
COc1ccc(/C=C2\N=C3CCCCCN3C2=O)cc1OC,-0.6,-2.4,0.9,-2.6,7.7
CN(Cc1ccccc1)S(=O)(=O)c1ccc(NS(=O)(=O)Cc2ccccc2)cc1,-0.4,0.4,4.4,0.6,-34.3*
CCC1CN(C(=O)Nc2cccc3c2CCCC3)c2cc(C)ccc2O1 (configuration not stated),-0.2,-1.6,0.1,-2.2,-59.9*
Cc1ccc(S(=O)(=O)c2cc3c(=O)n4ccccc4nc3n(Cc3ccco3)c2=N)cc1,15.5,-0.1,8.9,-8.6,-32.1*
COc1ccc(N2CCN(C(=O)NC3CCCCC3)CC2)cc1,-0.7,3.6,6.5,0.2,-6.1
CCCCN(C(=S)NC(=O)c1ccccc1)c1c(N)n(Cc2ccccc2)c(=O)[nH]c1=O,0.1,-2.4,0.8,3.1,-2.2
CCN(C(=O)CN1c2ccccc2CC1C)c1c(N)n(Cc2ccccc2)c(=O)[nH]c1=O (configuration not stated),0.4,45.5*,2.0,1.4,-0.6
Cc1sc2ncn(CC(=O)N3CCN(c4ccc(F)cc4)CC3)c(=O)c2c1S(=O)(=O)N1CCCCC1,-0.2,0.2,1.2,1.0,-4.5
CCN(CC)CCNC(=O)C(=O)NCC(c1cccnc1)N1CCN(c2ccccc2)CC1 (configuration not stated),-0.5,-0.2,2.2,14.2,-9.8
Cc1ccc(-c2nnc(SCC(=O)NCCC(C)C)nc2-c2ccc(C)cc2)cc1,-0.5,-3.2,14.7,1.0,-7.6
CC(=O)Oc1ccccc1C(=O)Oc1ccccc1C(=O)O,0.4,-0.6,-0.3,-4.6,26.2
COc1cccc(N2CCN(C(=O)c3cnn(-c4ccccc4Cl)c3C3CCN(C(=O)OC(C)(C)C)CC3)CC2)c1,-0.2,-4.6,0.6,-5.7,-48.7*
